According to the supplement of paper PMC6522484:
± gives the standard deviation of the averaged measurements.

Columns and labels:
DLD1 [1] = experiment: cell viability (CellTiter-Glo) relative to plate median (fraction of plate median); higher = more viable cells; conditions: 10 µM, treatment time 24 h
Summary of the method: (§1)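 In 384-well plates, colorectal cancer lines with stable lentiviral 7TFP or TCF4/Wnt firefly luciferase reporters were seeded and, 24 h later, given kinase inhibitor library compounds at a final 10 µM for 24 h. A Tecan F500 reader measured firefly luciferase on one plate and CellTiterGlo on a parallel plate. Reported figures are two-replicate means of well signals normalised to the plate median, computed additively in webcellHTS2 without log transformation.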

HCT116 [2] = experiment: as above; conditions: 10 µM; treatment time 24 h; reporter: TCF4/Wnt
Summary of the method: as §1

SW480 [3] = experiment: as above; conditions: 10 µM; treatment time 24 h; reporter: 7TFP
Summary of the method: as §1

DLD1 [4] = experiment: TCF/Wnt firefly luciferase reporter signal relative to plate median (fraction of plate median); higher = higher Wnt reporter signal; conditions: 10 µM, treatment time 24 h
Summary of the method: as §1

HCT116 [5] = experiment: as above; conditions: 10 µM; treatment time 24 h; reporter: TCF4/Wnt
Summary of the method: as §1

SW480 [6] = experiment: as above; conditions: 10 µM; treatment time 24 h; reporter: 7TFP
Summary of the method: as §1

DLD1 [7] = experiment: cell viability (CellTiter-Glo) relative to plate median (fraction of plate median); higher = more viable cells; conditions: 5 µM; treatment time 24 h; reporter: 7TFP
Summary of the method: (§2)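 Colorectal cancer cell lines stably carrying lentiviral TCF/Wnt firefly luciferase reporters (7TFP or TCF4/Wnt) were plated in 384-well plates and, 24 h later, given library compounds at a final 5 µM for 24 h. Firefly luciferase or CellTiterGlo luminescence was read on parallel plates with a Tecan F500 reader. Each well's signal was normalised to the plate median in webcellHTS2 (additive, without log transformation). Values are the mean of two independent replicates.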

HCT116 [8] = experiment: as above; conditions: 5 µM; treatment time 24 h; reporter: TCF4/Wnt
Summary of the method: as §2

SW480 [9] = experiment: as above; conditions: 5 µM; treatment time 24 h; reporter: 7TFP
Summary of the method: as §2

DLD1 [10] = experiment: TCF/Wnt firefly luciferase reporter signal relative to plate median (fraction of plate median); higher = higher Wnt reporter signal; conditions: 5 µM; treatment time 24 h; reporter: 7TFP
Summary of the method: as §2

SW480 [11] = experiment: as above; conditions: 5 µM; treatment time 24 h; reporter: 7TFP
Summary of the method: as §2

For `Cn1cc(C2=C(c3cn(C4CCN(Cc5ccccn5)CC4)c4ccccc34)C(=O)NC2=O)c2ccccc21`, the cell viability (DLD1 [1]; reporter: 7TFP) was 0.854 ± 0.016, the cell viability (DLD1 [1]; reporter: TCF4/Wnt) was 0.931 ± 0.059 and the cell viability (HCT116 [2]) was 1.08 ± 0.071. For the same compound, the cell viability (SW480 [3]) was 0.931 ± 0.081, the “TCF/Wnt firefly luciferase reporter signal” value (DLD1 [4]; reporter: 7TFP) was 1.98 ± 0.86 and the “TCF/Wnt firefly luciferase reporter signal” value (DLD1 [4]; reporter: TCF4/Wnt) was 1.38 ± 0.18. The “TCF/Wnt firefly luciferase reporter signal” value (HCT116 [5]) was 2.9 ± 0.54 and the “TCF/Wnt firefly luciferase reporter signal” value (SW480 [6]) was 1.45 ± 0.17.

In the case of `CC[C@@H](CO)NC(=O)[C@@H]1C=C2c3cccc4[nH]cc(c34)C[C@H]2N(C)C1`, the cell viability (DLD1 [7]) is reported as 0.968 ± 0.045, the cell viability (HCT116 [8]) is reported as 1.02 ± 0.028 and the cell viability (SW480 [9]) is reported as 0.957 ± 0.054. For the same compound, the “TCF/Wnt firefly luciferase reporter signal” value (DLD1 [10]) was 1.04 ± 0.028 and the “TCF/Wnt firefly luciferase reporter signal” value (SW480 [11]) was 1.075 ± 0.0071.

`CC(=O)[C@H]1CC[C@H]2[C@@H]3CC[C@H]4C[C@H](O)CC[C@]4(C)[C@H]3CC[C@]12C` showed a cell viability (DLD1 [7]) of 0.966 ± 0.049, a cell viability (HCT116 [8]) of 0.97 ± 0.0057 and a cell viability (SW480 [9]) of 0.99 ± 0.014. For the same compound, the “TCF/Wnt firefly luciferase reporter signal” value (DLD1 [10]) was 0.902 ± 0.047 and the “TCF/Wnt firefly luciferase reporter signal” value (SW480 [11]) was 0.912 ± 0.059.

In the case of `CN1C[C@H](C(=O)N[C@]2(C)O[C@@]3(O)[C@@H]4CCCN4C(=O)[C@H](Cc4ccccc4)N3C2=O)C=C2c3cccc4[nH]cc(c34)C[C@H]21`, the cell viability (DLD1 [7]) is reported as 0.967 ± 0.09, the cell viability (HCT116 [8]) is reported as 1.11 ± 0.078 and the cell viability (SW480 [9]) is reported as 1.03 ± 0.042. The “TCF/Wnt firefly luciferase reporter signal” value (DLD1 [10]) was 1.23 ± 0.25 and the “TCF/Wnt firefly luciferase reporter signal” value (SW480 [11]) was 1.16 ± 0.078.

`COC[C@H]1OC(=O)c2coc3c2[C@@]1(C)C1=C(C3=O)[C@@H]2CCC(=O)[C@@]2(C)C[C@H]1OC(C)=O` [Wortmannin] showed a cell viability (DLD1 [1]; reporter: 7TFP) of 0.844 ± 0.016, a cell viability (DLD1 [1]; reporter: TCF4/Wnt) of 0.8345 ± 0.0064 and a cell viability (HCT116 [2]) of 0.733 ± 0.091. For the same compound, the cell viability (SW480 [3]) was 0.963 ± 0.035, the “TCF/Wnt firefly luciferase reporter signal” value (DLD1 [4]; reporter: 7TFP) was 0.662 ± 0.033 and the “TCF/Wnt firefly luciferase reporter signal” value (DLD1 [4]; reporter: TCF4/Wnt) was 0.821 ± 0.059. The “TCF/Wnt firefly luciferase reporter signal” value (HCT116 [5]) was 0.699 ± 0.021 and the “TCF/Wnt firefly luciferase reporter signal” value (SW480 [6]) was 0.856 ± 0.54.

Compound `O=[N+]([O-])c1ccc(O)c([N+](=O)[O-])c1` has a cell viability (DLD1 [7]) of 0.981 ± 0.042, a cell viability (HCT116 [8]) of 0.953 ± 0.034 and a cell viability (SW480 [9]) of 0.905 ± 0.098. For the same compound, the “TCF/Wnt firefly luciferase reporter signal” value (DLD1 [10]) was 0.966 ± 0.13 and the “TCF/Wnt firefly luciferase reporter signal” value (SW480 [11]) was 1.03 ± 0.035.

With `CCC(C)C(=O)O[C@@H]1C[C@@]2(C)[C@H](c3ccoc3)OC(=O)CC23OC2(C)O[C@]14[C@]1(C)[C@@H](CC(=O)OC)C5(C)CC1(O)[C@](O)(C5OC(=O)C1(C)OC1C)[C@@H](OC(C)=O)[C@]34O2` (some centres not stated) the cell viability (DLD1 [7]) was 0.972 ± 0.027, the cell viability (HCT116 [8]) was 0.961 ± 0.11 and the cell viability (SW480 [9]) was 1 ± 0.013. For the same compound, the “TCF/Wnt firefly luciferase reporter signal” value (DLD1 [10]) was 1.04 ± 0.014 and the “TCF/Wnt firefly luciferase reporter signal” value (SW480 [11]) was 0.928 ± 0.19.

Compound `CCN1CCN(C(=O)Cc2ccc(Nc3ncc(F)c(Nc4ccc(C(=O)Nc5ccccc5Cl)cc4)n3)cc2)CC1` [Aurora A Inhibitor I] has a cell viability (DLD1 [1]; reporter: 7TFP) of 0.955 ± 0.036, a cell viability (DLD1 [1]; reporter: TCF4/Wnt) of 1.09 ± 0.057 and a cell viability (HCT116 [2]) of 1.09 ± 0.14. The cell viability (SW480 [3]) was 0.927 ± 0.093, the “TCF/Wnt firefly luciferase reporter signal” value (DLD1 [4]; reporter: 7TFP) was 1.16 ± 0.057 and the “TCF/Wnt firefly luciferase reporter signal” value (DLD1 [4]; reporter: TCF4/Wnt) was 1.16 ± 0.028. For the same compound, the “TCF/Wnt firefly luciferase reporter signal” value (HCT116 [5]) was 1.21 ± 0.071 and the “TCF/Wnt firefly luciferase reporter signal” value (SW480 [6]) was 1.02 ± 0.035.

`Cc1ccccc1-n1c(Cn2cnc3c(N)ncnc32)nc2cccc(C)c2c1=O` gave a cell viability (DLD1 [1]; reporter: 7TFP) of 1.05 ± 0.05, a cell viability (DLD1 [1]; reporter: TCF4/Wnt) of 0.964 ± 0.029 and a cell viability (HCT116 [2]) of 1.19 ± 0.064. For the same compound, the cell viability (SW480 [3]) was 0.947 ± 0.027, the “TCF/Wnt firefly luciferase reporter signal” value (DLD1 [4]; reporter: 7TFP) was 1.02 ± 0.021 and the “TCF/Wnt firefly luciferase reporter signal” value (DLD1 [4]; reporter: TCF4/Wnt) was 0.941 ± 0.027. For the same compound, the “TCF/Wnt firefly luciferase reporter signal” value (HCT116 [5]) was 1.18 ± 0.057 and the “TCF/Wnt firefly luciferase reporter signal” value (SW480 [6]) was 0.9485 ± 0.005.

`COP(=S)(OC)Oc1ccc(SC)c(C)c1` showed a cell viability (DLD1 [7]) of 1 ± 0.014, a cell viability (HCT116 [8]) of 1.07 ± 0.085 and a cell viability (SW480 [9]) of 1.04 ± 0.042. For the same compound, the “TCF/Wnt firefly luciferase reporter signal” value (DLD1 [10]) was 1.07 ± 0.028 and the “TCF/Wnt firefly luciferase reporter signal” value (SW480 [11]) was 1.01 ± 0.1.

Compound `CCC[C@H]1CCCCN1` has a cell viability (DLD1 [7]) of 1.01 ± 0.021, a cell viability (HCT116 [8]) of 0.936 ± 0.046 and a cell viability (SW480 [9]) of 0.983 ± 0.039. For the same compound, the “TCF/Wnt firefly luciferase reporter signal” value (DLD1 [10]) was 1.04 and the “TCF/Wnt firefly luciferase reporter signal” value (SW480 [11]) was 1.05 ± 0.087.

Work on `O=C1C(Cl)=C(Cl)C(=O)C(Cl)=C1Cl` yielded a cell viability (DLD1 [7]) of 0.967 ± 0.061, a cell viability (HCT116 [8]) of 0.977 ± 0.033 and a cell viability (SW480 [9]) of 0.991 ± 0.028. The “TCF/Wnt firefly luciferase reporter signal” value (DLD1 [10]) was 0.997 ± 0.16 and the “TCF/Wnt firefly luciferase reporter signal” value (SW480 [11]) was 1.02 ± 0.065.

For `CNNC`, the cell viability (DLD1 [7]) was 0.936 ± 0.021, the cell viability (HCT116 [8]) was 0.866 ± 0.11 and the cell viability (SW480 [9]) was 0.945 ± 0.017. The “TCF/Wnt firefly luciferase reporter signal” value (DLD1 [10]) was 1.03 ± 0.14 and the “TCF/Wnt firefly luciferase reporter signal” value (SW480 [11]) was 0.894 ± 0.14.
